{
  "source": "PubChem BioAssay (NCATS)",
  "note": "Results filed as inconclusive are left out. The source made the active and inactive calls. The call rests on the fitted dose curve; in most records, active means well fitted curve in the direction sought with a large enough effect; inconclusive means small, poorly fitted or top-dose-only effect, or another doubt; inactive means no such curve, though single readings can be large; an effect the other way counts as inactive or inconclusive. On the % scale 0 is the no-effect control and ±100 the full control effect; potency means the concentration at half of the fitted maximal effect.",
  "data": [
    {"test_system": "Tov112D", "assay": "Primary qHTS to identify gynecologic anti-cancer compounds using libraries of approved drugs and bioactive compounds (AID 1345084); further: nearly all actives have a fitted effect of over 55% in size", "conditions": "Gynecologic cancer cell panel viability, ATPlite luminescence, 48 h; series mostly up to 57.5 µM", "outline": "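Five-concentration response, 48 h; readout is ATP-driven luciferase luminescence.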", "values": [
      {"smiles": "Cn1c2ccccc2c2c3c(c4c5ccccc5n(CCC#N)c4c21)CNC3=O", "Potency": "inactive"},
      {"smiles": "COc1cc(-c2nn(C3CCC(N4CCN(C(C)=O)CC4)CC3)c3ncnc(N)c23)ccc1NC(=O)c1cc2ccccc2n1C", "note": "(stereo not drawn)", "Potency": "inactive"},
      {"smiles": "O=C(O)C1(Cc2cccc(Nc3nccs3)n2)CCC(Oc2cccc(Cl)c2F)CC1", "note": "(stereo not drawn)", "Potency": "1000 nM (active)"},
      {"smiles": "CNC(=O)c1nn(C)c2c1C(C)(C)Cc1cnc(Nc3ccc(N4CCN(C)CC4)cc3)nc1-2", "Potency": "2240 nM (active)"},
      {"smiles": "CNC(=O)c1c(F)cccc1Nc1nc(Nc2cc3c(cc2OC)CCN3C(=O)CN(C)C)nc2[nH]ccc12", "Potency": "inactive"}
    ]},
    {"test_system": "not listed separately", "assay": "qHTS assay to identify inhibitors of the type 1 interferon - major histocompatibility complex class I in skeletal muscle: Counter screen cell viability and HiBit confirmation (AID 1347412); further: nearly all actives have a fitted effect of over 60% in size", "conditions": "iHSKM muscle cells + IFN-b, HiBiT or CellTiter-Glo, 24 h; HiBiT", "outline": "(§1)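 Human myoblast knock-in line, 4.0 ng/ml IFN-beta stimulation, 24 h compound treatment. Endpoints: HiBiT lytic luminescence (HLA-B level) and CellTiter Glo (ATP). Dosing 12 concentrations, 3-fold steps, 46 uM highest final.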", "values": [
      {"smiles": "CCS(=O)(=O)c1cccc(-c2cc(C(=O)NC3CCN(C)CC3)c(C)c3[nH]c4ncc(C)cc4c23)c1", "Potency": "2790 nM (active)"},
      {"smiles": "CCOC(=O)C1=C(C)NC2=C(C(=O)CC(C)(C)C2)C1c1ccc(-c2ccccc2)cc1", "note": "(stereo not drawn)", "Potency": "2490 nM (active)"},
      {"smiles": "Nc1nc(Nc2ccc(S(N)(=O)=O)cc2)nn1C(=O)c1c(F)cccc1F", "Potency": "2490 nM (active)"},
      {"smiles": "Cc1cc(N2CCOCC2)cc2[nH]c(-c3c(NC[C@@H](O)c4cccc(Cl)c4)cc[nH]c3=O)nc12", "Potency": "6250 nM (active)"},
      {"smiles": "Nc1ccccc1NC(=O)c1ccc(CNc2nccc(-c3cccnc3)n2)cc1", "Potency": "3940 nM (active)"},
      {"smiles": "CNC(=O)c1nn(C)c2c1C(C)(C)Cc1cnc(Nc3ccc(N4CCN(C)CC4)cc3)nc1-2", "Potency": "1980 nM (active)"}
    ]},
    {"test_system": "not listed separately", "assay": "qHTS assay to identify inhibitors of the type 1 interferon - major histocompatibility complex class I in skeletal muscle: Counter screen cell viability and HiBit confirmation (AID 1347412); further: nearly all actives have a fitted effect of over 60% in size", "conditions": "iHSKM muscle cells + IFN-b, HiBiT or CellTiter-Glo, 24 h; Viability; at 45.9 µM (top of the series)", "outline": "as §1", "values": [
      {"smiles": "COc1cc2c(cc1-c1c(C)noc1C)ncc1[nH]c(=O)n([C@H](C)c3ccccn3)c12", "activity change, negative = inhibition": "1.25% (inactive)"},
      {"smiles": "COc1cc(C(=O)N2CCC(N3CCN(C)CC3)CC2)ccc1Nc1ncc2c(n1)N(C)c1ccccc1C(=O)N2C", "activity change, negative = inhibition": "-1.11% (inactive)"},
      {"smiles": "CCOC(=O)C1=C(C)NC2=C(C(=O)CC(C)(C)C2)C1c1ccc(-c2ccccc2)cc1", "note": "(stereo not drawn)", "activity change, negative = inhibition": "-16.2% (inactive)"},
      {"smiles": "C[C@@H]1COC(Nc2ccc3ncnc(Nc4ccc(OCc5nccs5)c(Cl)c4)c3c2)=N1", "activity change, negative = inhibition": "-24% (inactive)"},
      {"smiles": "Nc1nc(Nc2ccc(S(N)(=O)=O)cc2)nn1C(=O)c1c(F)cccc1F", "activity change, negative = inhibition": "19% (inactive)"},
      {"smiles": "Nc1ccccc1NC(=O)c1ccc(CNc2nccc(-c3cccnc3)n2)cc1", "activity change, negative = inhibition": "3.24% (inactive)"},
      {"smiles": "CNC(=O)c1nn(C)c2c1C(C)(C)Cc1cnc(Nc3ccc(N4CCN(C)CC4)cc3)nc1-2", "activity change, negative = inhibition": "28.9% (inactive)"}
    ]}
  ]
}
